Compound activity: PubChem, National Center for Advancing Translational Sciences (NCATS)
A selection: hits, their analogues and other compounds. The true share with any hit is near 7.5%.
SMN2 splice enh = qHTS Assay for Enhancers of SMN2 Splice Variant Expression; actives 2.8% (n = 210,000); AID 1458, 2008; Potency, µM (highest dose often 46.1 µM), most hits filed as activators; HEK293 SMN2-luciferase splicing reporter, luminescence, 30-36 h; further: nearly all actives have a fitted effect of over 55% in size
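qHTS luciferase splicing reporter: luminescence rises when SMN2 exon 7 is included in transfected HEK293 cells. Compound exposure lasted 30-36 h at 37C, with 4.5 mM final sodium butyrate as control, followed by a ONE-Glo read.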
Rab9 prom act = qHTS Assay for Rab9 Promoter Activators | Huh7 Rab9 promoter-luciferase reporter, luminescence, 24 h | Potency, µM (series often up to 9.22 µM), actives largely listed as activators | actives 2.8% (n = 320,000); further: nearly all actives have a fitted effect of over 60% in size
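Huh7 cells stably carrying a Rab9 promoter-luciferase reporter, 1500 cells per well in OP-MEM I with 10% FBS, treated with compound 24 hours at 37C. Luciferase activity read by luminescence after 10 minutes with Amplite reagent.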
ELG1 genotox = qHTS screen for small molecules that induce genotoxicity in human embryonic kidney (HEK293T) cells expressing luciferase-tagged ELG1 | Potency, µM (doses to about 46 µM), actives largely listed as activators | actives 1.3% (n = 330,000) | AID 504466, 2011 | HEK293T ELG1-luciferase reporter, luminescence, 16 h; further: nearly all actives have a fitted effect of over 60% in size
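After overnight (16 hr) compound treatment at 37 °C, ELG1-luciferase HEK293T cells were lysed with ONE-Glo; luminescence quantified 30 min later at room temperature.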
FLuc modulator = qHTS profiling assay for firefly luciferase inhibitor/activator using purifed enzyme and Km concentrations of substrates (counterscreen for miR-21 project) | Luciferin 4-monooxygenase (Photinus pyralis), P08659 | Potency, µM (series often up to 57.5 µM), most hits filed as inhibitors | actives 6.9% (n = 360,000) | purified FLuc, Km substrates, luminescence inhibition; further: nearly all actives have a fitted effect of over 55% in size
Target sequence (P08659 whole entry, looked up): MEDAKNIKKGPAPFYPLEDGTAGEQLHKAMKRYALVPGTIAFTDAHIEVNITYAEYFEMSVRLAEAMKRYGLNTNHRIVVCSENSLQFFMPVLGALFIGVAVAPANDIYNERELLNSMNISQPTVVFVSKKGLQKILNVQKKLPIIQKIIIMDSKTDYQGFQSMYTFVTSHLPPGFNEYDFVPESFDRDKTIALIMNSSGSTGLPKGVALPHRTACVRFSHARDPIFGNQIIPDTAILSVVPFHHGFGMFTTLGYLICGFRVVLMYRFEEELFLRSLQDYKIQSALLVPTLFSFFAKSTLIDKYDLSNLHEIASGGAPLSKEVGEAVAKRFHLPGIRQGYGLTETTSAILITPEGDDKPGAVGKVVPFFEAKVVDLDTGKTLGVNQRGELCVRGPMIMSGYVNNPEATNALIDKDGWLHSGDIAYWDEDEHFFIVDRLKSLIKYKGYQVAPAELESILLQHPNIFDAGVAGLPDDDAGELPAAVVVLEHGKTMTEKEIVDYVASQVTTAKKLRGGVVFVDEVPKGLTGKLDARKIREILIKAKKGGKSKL
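Biochemical qHTS of compounds, final roughly 60 µM downward over six points, against 10 nM purified firefly luciferase using Km concentrations of substrates (10 uM D-luciferin, 10 uM ATP) in Tris acetate pH 7.5 buffer; luminescence output.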
NPC1 prom act = qHTS Assay for NPC1 Promoter Activators. AID 485313, 2010. actives 2.4% (n = 320,000). Potency, µM (series often up to 9.22 µM), hits mostly activators. Huh7 NPC1 promoter luciferase reporter, 24 h; further: nearly all actives have a fitted effect of over 60% in size
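In 1536-well qHTS, Huh7 cells harboring an NPC1 promoter–luciferase construct received compound for 24 h; activation was quantified by luminescence following luciferase reagent addition.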
A number is an active result; 0 = inactive; ? = inconclusive; - = not tested or not shown. The call rests on the fitted dose curve; in most records, active means well fitted curve in the direction sought with a large enough effect; inconclusive means small, poorly fitted or top-dose-only effect, or another doubt; inactive means no such curve, though single readings can be large; an effect the other way counts as inactive or inconclusive.

SMILES	SMN2 splice enh	Rab9 prom act	ELG1 genotox	FLuc modulator	NPC1 prom act
COc1cccc(/C=N/NC(=O)CCn2cnc3ccccc32)c1	-	0	0	0	0
CC(C)COc1ccc(S(=O)(=O)n2cc(F)c(=O)[nH]c2=O)cc1	-	0	0	?	0
Cc1ccc(NC(=O)Nc2ccc3c(c2)OCO3)nc1	13µM	2.5µM	?	6.7µM	3.2µM
COc1cc(/C=N/NC(=O)c2ccccn2)cc2c1OCO2	11.2µM	?	?	23.9µM	?
CCCCOc1c(Cl)cc(C(=O)N(C)CC(=O)Nc2ccc(N3CCOCC3)cc2)cc1OCC	-	0	0	0	0
CCOC(=O)[C@H]1[C@H]2COc3ccc(Cl)cc3[C@@H]2N2C(=O)[C@@H](C)NC(=O)[C@@]12C	-	-	0	-	-
CCCOC(=O)c1ccc(NC(=O)Cc2cccs2)cc1	-	?	?	19µM	?
CCC(=O)Nc1nc2c(OC)ccc(OC)c2s1	0	0	0	0	0
COc1ccccc1C1=NOC(COC(=O)c2ccc(Br)cc2)C1 (stereo not given)	0	0	0	?	0
CN(Cc1ccccc1)C(=O)c1cccc(NC(=O)c2nsc3ccccc23)c1	-	-	-	9.5µM	-
Cc1cccc2sc(NC(=O)c3ccc(NS(=O)(=O)c4cccs4)cc3)nc12	0	0	0	0	0
Cc1cc(C)nc(NC(=O)/C=C/c2ccccc2Cl)n1	?	?	0	?	0
Cc1c(Cl)c([N+](=O)[O-])nn1Cc1ccc(C(=O)N/N=C\c2cccc(Br)c2)o1	0	0	0	7.6µM	0
CCn1cc(C(=O)N(C)c2ccc(OC)cc2OC)c2cc(OC)c(OC)cc2c1=O	-	0	0	0	0
CCCCn1nnnc1SCC(=O)Nc1ccc(C)cc1	-	0	0	0	0
COC(=O)c1ccc(C(NC(=O)OCc2ccccc2)/C(F)=C/[C@@H](C)C(=O)NCc2cc(C)on2)cc1 (stereo not given in full)	0	-	-	-	-
Cn1c(COc2ccccc2Br)nc2ccccc21	-	?	10µM	6.7µM	2.5µM
O=C(NC1CCCC1)c1cc(-c2cccc(Cl)c2)on1	-	2.82µM	18.3µM	15.1µM	2.82µM
COc1ccc(NC(=O)N2CCCCCC2)cc1	0	0	?	?	0
O=C(CCS(=O)(=O)c1ccccc1)NC1CCCCC1	-	?	15µM	17µM	0
Cc1ccc(-c2cc(C(=O)OCC(=O)N(C)c3c(N)n(Cc4ccccc4)c(=O)[nH]c3=O)c3ccccc3n2)o1	-	0	?	2.39µM	0
COC(=O)c1ccc(S(=O)(=O)NNC(=O)COc2ccc(C)cc2)cc1	0	0	0	0	0
CC(C)OC(=O)c1ccc(NC(=O)C2C3CC4OC(=O)C2C4C3)cc1 (stereo not given)	11µM	2.8µM	0	21µM	?
CC(=O)n1cc(/C=N/NC(=O)c2ccccc2Cl)c2ccccc21	-	0	0	19µM	0
CC1CCN(CCOc2ccc(OCc3ccccc3)cc2)CC1	0	0	0	0	0
SMILES	SMN2 splice enh	Rab9 prom act	ELG1 genotox	FLuc modulator	NPC1 prom act
O=C(OCc1ccccc1)C1=NNC2C(=O)N(Cc3ccccc3)C(=O)C12 (stereo not given)	0	0	0	0	0
C=CCc1c(C)nc(-c2ccccc2)nc1N/N=C/c1ccncc1	0	0	0	6µM	0
CN1C=CC(=C2C(=O)c3ccccc3C2=O)C=C1	13µM	0.35µM	2.9µM	3µM	0.45µM
COc1cccc(/C=C/C(=O)Nc2ccc3nc(N4CCN(C)CC4)cc(C)c3c2)c1OC	0	-	-	?	-
COCCN(C(=O)CSc1nnc(-c2ccc(C)c(C)c2)o1)c1c(N)n(CC(C)C)c(=O)[nH]c1=O	-	0	0	?	0
Cc1ccc2c(c1)cc(C(=O)Nc1ccc(F)cc1F)n2C	-	-	-	0	-
COc1ccc(OCc2cc(C(=O)NC(C)Cc3ccccn3)no2)c(Cl)c1 (stereo not given)	-	0	0	12µM	0
COC(=O)Cn1ncc(N(C)Cc2ccccc2)c(Cl)c1=O	-	?	?	12µM	2.51µM
CC1(NC(=O)NCc2ccco2)CCS(=O)(=O)C1 (stereo not given)	0	0	0	0	0
N#C/C(=N\Nc1ccc(Cl)cc1)C(=O)c1ccsc1	-	0	0	?	0
CCN(Cc1ccccc1)c1ncnc2c1cnn2-c1ccc(F)cc1	-	-	-	7.57µM	-
Cc1cc(NC(=S)NC(=O)C2CC2)ccc1Br	-	0	0	23.9µM	0
Cc1ccc(-c2nc(-c3cc4cccc(OCc5cccc(C)c5)c4oc3=O)no2)cc1	0	-	-	0	-
O=C(Nc1nc(-c2ccc([N+](=O)[O-])cc2)cs1)c1c(F)cccc1F	0	0	0	0	0
COc1cc(/C=C/C(=O)OCN2C(=O)c3ccccc3C2=O)ccc1OC(F)F	-	0	0	0	0
Nc1c(Cl)cc(-c2csc(NCCc3nc4cc(Cl)c(Cl)cc4n3CCCO)n2)cc1Cl	-	0	0	0	0
COc1cccc(CC(NC(C)=O)C(=O)NC2CCN(C(=O)NCc3ccccc3)CC2)c1 (stereo not given)	-	0	0	0	0
COc1ccc(CCNC(=O)c2cc(-c3ccc(C)c(C)c3)nc3ccccc23)cc1OC	-	-	-	2.7µM	-
C=CCn1c(-c2ccc(OC)cc2)nc2nc3ccccc3nc21	10µM	0	0	?	0
COC(=O)c1cnc(SCC(=O)c2ccccc2)n1C	-	1.1µM	?	3.4µM	1µM
COc1ccc(C(NC(=O)c2ccc(-c3ccccc3)cc2)c2ccccc2)cc1 (stereo not given)	0	0	0	0	0
CSc1ccc(/C=N/NC(=O)c2ccc(C)c(C)c2)cc1	0	0	0	19µM	0
O=S(=O)(Nc1ccc(Cl)cn1)c1ccc(Cl)cc1	0	0	0	0	0
CCc1ccc(NC(=O)c2cc(CC(C)C)on2)cc1	0	?	16µM	2.7µM	0
COC(=O)C1CCN(C(=O)Nc2ccc(OC)cc2)CC1	0	0	0	0	0
SMILES	SMN2 splice enh	Rab9 prom act	ELG1 genotox	FLuc modulator	NPC1 prom act
COc1ccc(C(=O)N/N=C\c2ccoc2)cc1	-	0	?	19µM	?
COc1ccc2nc(NC(=O)c3ccc(NC(=O)C4CCCO4)cc3)sc2c1 (stereo not given)	-	0	0	9.53µM	0
O=C(N/N=C/c1ccc(-c2cccc([N+](=O)[O-])c2)o1)c1ccc([N+](=O)[O-])cc1	0	0	0	0	0
Cc1ccnc(NC(=O)/C=C/c2ccccc2Cl)c1	1.26µM	1.12µM	?	0.601µM	0.708µM
COc1cccc(C(=O)Nc2ccc(F)c(F)c2F)c1	?	?	?	17µM	?
NNc1nc(-c2ccccc2Cl)nc2sc3c(c12)CCCC3	-	?	?	0.953µM	?
Cc1ccc(Oc2ccc(OCC(=O)Nc3ccncc3)cc2)cc1	-	-	0	-	-
Cc1cccc(C(=O)Nc2cccc(C(=O)N/N=C/c3ccc4c(c3)OCO4)c2)c1	-	0	0	1.9µM	0
